The results in this text go back to PubChem BioAssay (NCATS).

Experiment [1] concerns the target Lysosomal acid glucosylceramidase (Homo sapiens) (UniProt P04062). Kind of experiment: Glucocerebrosidase-p2 (AID 348; in the data active = potency below about 10 µM; also: potency is read from the fitted curve at half-maximal effect). To be noted: purified GBA, blue fluorogenic substrate, 40 min. The method in brief: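 Compounds titrated from 0.6 nM upwards against 0.2 nM enzyme in pH 5.9 citric acid/KH2PO4, taurocholate, tween-20; blue fluorogenic substrate 80 uM, 40 min room temperature, stopped and read Ex 365/Em 440 for AC50.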

Experiment [2] can be described thus: AP1 Signaling Pathway (AID 357; active = well fitted curve in either direction with a large enough effect, not every such curve was filed as active; also: % is scaled to controls: 0 for no effect and ±100 for the full control effect). Particulars: ME-180 AP-1-bla reporter, EGF-induced, beta-lactamase ratio, 5 h; at 7.69 µM (top of the series) unless noted. An outline of the steps: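 Read-out was the 460nm/530nm emission ratio (excitation 405nm) after CCF4 loading for 2.5 hours at room temperature. Cells carried an AP-1-driven beta-lactamase reporter, were stimulated with EC50 EGF plus compound for 5 hours, and AC50 values came from titrations.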

For experiment [3], the target named is Cytochrome P450 1A2 (Homo sapiens) (UniProt P05177). Kind of experiment: p450-cyp1a2 (AID 410; calls by dose curve; also: potency is read from the fitted curve at half-maximal effect). Particulars: recombinant CYP1A2, luciferin-ME demethylation, luminescence; series mostly up to 57 µM. The method in brief: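 Luminescent readout of luciferin formed from Luciferin-ME by human CYP1A2; data normalized against complete inhibition by 57 uM furafylline. Enzyme 20nM, substrate 100uM at Km, 100mM KPO4 buffer, 60 min reaction at room temperature.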

Experiment [4] can be described thus: NFAT Signaling Pathway (AID 444; active = well fitted curve in either direction with a large enough effect, not every such curve was filed as active;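 also: carbachol stimulus at about its EC50 of 1 µM final; % is scaled to controls: 0 for no effect and ±100 for the full control effect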). Particulars: Jurkat NFAT-bla M1, carbachol, beta-lactamase ratio, 5 h; at 7.69 µM (top of the series) unless noted. An outline of the steps: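 Jurkat cells carrying an NFAT-driven β-lactamase reporter and co-transfected muscarinic M1 receptor were treated with compound plus carbachol (1 uM final, an EC50 level) for 5 h at 37 °C. CCF4 loading followed for 1 h at RT; 460/530 nm ratio gave %activity.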

A short description of experiment [5]: Stat Signaling Pathway (AID 446; active = well fitted curve in either direction with a large enough effect, not every such curve was filed as active;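 also: ME-180 cervical cancer cells given 40 pM IL-6 alongside compound; SIE-controlled beta-lactamase reporter measured as 460/530 nm FRET emission ratio; % is scaled to controls: 0 for no effect and ±100 for the full control effect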). Particulars: ME-180 SIE beta-lactamase reporter, IL-6 stimulated, 5 h; at 7.69 µM (top of the series) unless noted. An outline of the steps: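 ME-180 SIE-bla cells; overnight plating; cpd + IL-6 40 pM, 5 h, 37 C; LiveBLAzer 2.5 h RT; 460/530 nm emission ratio. Normalized to 300 pM IL-6 and 125 nM JAK inhibitor controls.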
For experiment [6], the target named is Glucocorticoid receptor (Homo sapiens) (UniProt P04150). Description: GR-EFC Redistribution (AID 451; calls by dose curve; also: potency is read from the fitted curve at half-maximal effect). To be noted: CHO-K1 GR-EFC translocation, beta-gal luminescence, 2 h. The method in brief: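 CHO-K1 cells stably expressing nuclear-localized β-gal enzyme acceptor and GR fused C-terminally to the enzyme donor fragment; ligand-driven nuclear translocation restores β-gal by complementation. Compounds titrated up to 46 uM final, 2 h at 37 °C; luminescence read.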

Experiment [7] deals with Mitogen-activated protein kinase 10 (Mus musculus) (UniProt Q61831). Kind of experiment: JNK3 AlphaScreen Assay (AID 530; active = well fitted curve in either direction with a large enough effect, not every such curve was filed as active;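 also: kinase came from lysate of stimulated human HepG2 cells; signal reports phosphorylation of biotinylated GST-cJun 1-79 at Ser73 with 10 µM ATP; % is scaled to controls: 0 for no effect and ±100 for the full control effect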). Particulars: JNK3 lysate, c-Jun phosphorylation; series mostly up to 57.1 µM. The method in brief: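 Inhibitors reduce antibody binding to phosphorylated biotin-cJun, lowering AlphaScreen luminescence. Lysates from HepG2 cells pre-activated by IL-1beta plus TNF-alpha supplied JNK3; compounds were titrated.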

Experiment [8] addresses 3',5'-cyclic-AMP phosphodiesterase 4B (Homo sapiens) (UniProt Q07343). Description: qHTS Assay for Inhibitors of PDE-IV (AID 607; active = well fitted activation curve with a large enough effect in the main read-out, with a control signal flat, not every such curve was filed as active; also: % of control where 0% means no effect). To be noted: HEK293 ACTOne CNG channel cells, membrane potential fluorescence; series mostly up to 22.9 µM. The method in brief:
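ACTOne HEK293 cells carry a modified cAMP-gated CNG channel and express endogenous PDE4; plated 1000 cells/well, compounds up to 22.9 uM final. Membrane-potential dye fluorescence (ex 535/em 590) was read; parental cells received 10 uM forskolin + 100 uM RO 20-1724.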
In general terms: qHTS replaces the single test concentration by a dilution series.

Experiment [9] concerns the target Cytochrome P450 3A4 (Homo sapiens) (UniProt P08684). Description: qHTS Assay for Inhibitors and Substrates of Cytochrome P450 3A4 (AID 884). Also: potency is read from the fitted curve at half-maximal effect; nearly all actives have a fitted effect of over 50% in size. Particulars: recombinant CYP3A4, Luciferin-PPXE luminescence; series mostly up to 57.1 µM. The method in brief:
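20 nM human CYP3A4 with 25 uM Luciferin-PPXE (at KM) in 200 mM KPO4, preincubated 10 min with compound; NADPH regeneration started a 60 min RT reaction. Luciferin detected by luminescence, normalized to 57 uM ketoconazole as full inhibition.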

Experiment [10] shares this target. Kind of experiment: qHTS Assay for Activators of Cytochrome P450 3A4 (AID 885). Also: nearly all actives have a fitted effect of over 65% in size. Particulars: recombinant CYP3A4, Luciferin-PPXE luminescence, 60 min; series mostly up to 57.1 µM. The method in brief: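 20nM CYP3A4 + 25uM Luciferin-PPXE (=KM), 200mM KPO4; cpd 10 min RT; NADPH regen, 60 min RT; stop w/ detection buffer, 20 min; luminescence. Normalized to 57 uM ketoconazole.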

Experiment [11] can be described thus: Confirmation and Secondary Assay for Modulators of Hemoglobin Beta Chain Splicing at IVS2 654 locus (AID 910).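 Also: per-well total GFP intensity by laser scanning cytometry after 2-day treatment; % of control where 0% means no effect.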 To be noted: HeLa EGFP-654 splicing reporter, GFP fluorescence, 48 h; series mostly up to 38.3 µM. The method in brief: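 HeLa cells stably carrying EGFP interrupted by mutant beta-globin IVS2-654 intron (CMV-driven) were treated with compound for 2 days at 37C; corrected splicing was scored as total peak GFP intensity per well (488 nm excitation, 500-520 nm emission).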

The nature of experiment [12]: Confirmation and Secondary Assay for Modulators of Hemoglobin Beta Chain Splicing at IVS2 705 locus (AID 930).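 Also: HeLa cells stably expressing the EGFP-705 splicing reporter; GFP fluorescence per well restored by corrected splicing of the IVS2-705 intron in EGFP; % of control where 0% means no effect.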 Particulars: HeLa EGFP-705 splicing reporter, GFP fluorescence, 48 h; series mostly up to 38.3 µM. The method in brief:
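Stable HeLa line with EGFP disrupted by mutant beta-globin intron 2 (705). Overnight attachment, then 2 days of compound at 37C, 5% CO2. Signal: peak GFP intensity summed over objects 5-250 µm.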

For experiment [13], the target named is Ubiquitin carboxyl-terminal hydrolase 1 (Homo sapiens) (UniProt O94782). Description: Inhibitors of USP1/UAF1: Pilot qHTS (AID 504865).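 Also: rhodamine fluorescence freed from ubiquitin-rhodamine substrate followed over time; top concentration of the series differs between compounds; % is scaled to controls: 0 for no effect and ±100 for the full control effect; nearly all actives have a fitted effect of over 35% in size.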 Particulars: purified USP1/UAF1, Ub-rhodamine cleavage fluorescence; series mostly up to 54.9 µM. An outline of the steps:
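Deubiquitinase activity followed as kinetic rhodamine fluorescence release from 150 nM Ub-Rho. 1 nM USP1/UAF1 with compound, after 15 min room-temperature preincubation, in HEPES pH 7.8 buffer containing TCEP, EDTA, BSA and Tween-20.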

Experiment [14] is described as follows: Confirmatory qHTS for small molecule stabilizers of the endoplasmic reticulum resident proteome: Secreted ER Calcium Modulated Protein (SERCaMP) assay (AID 1508628). Also: nearly all actives have a fitted effect of over 40% in size. Also: potency is read from the fitted curve at half-maximal effect. To be noted: SERCaMP secreted luciferase ER calcium/proteostasis reporter; series mostly up to 76.3 µM. The method in brief: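 SH-SY5Y cells stably expressing GLuc-SERCaMP, treated 16 h with compound (primary 1.53, 7.67, 38.3 uM; confirmation 11 concentrations, up to 76.6 uM), then 100 nM thapsigargin for 4 h. Secreted Gaussia luciferase in medium read by coelenterazine luminescence.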

Experiment [15] has as its target Rap guanine nucleotide exchange factor 3 (Homo sapiens) (UniProt O95398). Description: Confirmatory qHTS for antagonist of cAMP-regulated guanine nucleotide exchange factor 3 (EPAC1) (AID 1645880).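 Also: plate controls were DMSO only for no effect and full effect of the ATA control for full effect; nearly all actives have a fitted effect of over 55% in size.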 To be noted: EPAC1 Rap1B-BODIPY-GDP exchange, fluorescence; series mostly up to 115 µM. An outline of the steps: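 Nucleotide exchange uses 100 nM EPAC1, 250 nM RAP1B-BODIPY-GDP and 50 uM GDP, with compounds in a concentration-titration series. After 5 min at room temperature, fluorescence (480 nm ex/540 nm em) is read every 5 min for 30 min. Data are normalized to control ATA and DMSO.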

For experiment [16] the target is unchanged. Description: Confirmatory qHTS for agonist of cAMP-regulated guanine nucleotide exchange factor 3 (EPAC1) (AID 1645881).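 Also: EPAC1 catalysed release of BODIPY-GDP from Rap1B seen as fluorescence loss; nearly all actives have a fitted effect of over 75% in size.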 Particulars: EPAC1 Rap1B BODIPY-GDP exchange fluorescence, 100% = cAMP control response; series mostly up to 154 µM.
Experiment [17] deals with Rap guanine nucleotide exchange factor 4 (Homo sapiens) (UniProt Q8WZA2). Description: Confirmatory qHTS for agonist of cAMP-regulated guanine nucleotide exchange factor 4 (EPAC2) (AID 1645884).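 Also: nucleotide exchange releases bodipy-GDP from Rap1 and this lowers its fluorescence; % is scaled to controls: 0 for no effect and ±100 for the full control effect; nearly all actives have a fitted effect of over 65% in size.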 Particulars: EPAC2 GEF activity, Rap1B-BODIPY-GDP fluorescence, percent relative to cAMP agonist control; series mostly up to 154 µM.
Experiment [18] concerns the target Rap guanine nucleotide exchange factor 3 (Homo sapiens) (UniProt O95398). Description: Counterscreen qHTS for antagonist of cAMP-regulated guanine nucleotide exchange factor 3 (EPAC1) (AID 1645888).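 Also: fluorescence loss as bound BODIPY-GDP is released from Rap1B; % of control where 0% means no effect.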 Particulars: Rap1B-BODIPY-GDP nucleotide exchange, fluorescence; series mostly up to 30.8 µM. An outline of the steps: (§1)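 Measured: fluorescence of BODIPY-GDP bound to Rap1B, which falls as exchange proceeds. Conditions include 50 uM competing GDP, 5 and 30 min reads, and a later cAMP challenge for antagonist detection.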
(In general: Counterscreens check selectivity or assay interference.)

For experiment [19] the target is unchanged. Description: Counterscreen qHTS for agonist of cAMP-regulated guanine nucleotide exchange factor 3 (EPAC1) (AID 1645889). Also: % of control where 0% means no effect; nearly all actives have a fitted effect of over 40% in size. To be noted: EPAC1 Rap1B-BODIPY-GDP exchange, fluorescence; series mostly up to 154 µM. An outline of the steps: as §1
For experiment [20], the target named is Glucocorticoid receptor (Homo sapiens) (UniProt P04150). Kind of experiment: GR-GFP Redistribution (AID 450;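 active = compounds whose dose series gives a full or clear partial fitted curve of increased nuclear translocation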; also: potency is read from the fitted curve at half-maximal effect). To be noted: U2OS GR-GFP nuclear translocation, laser cytometry, 2 h.
The target of experiment [21] is Cytochrome P450 2C9 (Homo sapiens) (UniProt P11712). Kind of experiment: qHTS Assay for Inhibitors and Substrates of Cytochrome P450 2C9 (AID 883). Also: potency is read from the fitted curve at half-maximal effect; nearly all actives have a fitted effect of over 60% in size. Particulars: recombinant CYP2C9, luciferin-H luminescence, 60 min; series mostly up to 57.1 µM. An outline of the steps:
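CYP2C9 deoxyluciferin hydroxylation, 37C, 60 min with NADPH regeneration; 10nM enzyme, 100uM Luciferin-H (KM). Glo detection reagent stopped reaction; luminescence normalized to sulphaphenazole (57uM) full inhibition.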

The target of experiment [22] is Cytochrome P450 2C19 (Homo sapiens) (UniProt P33261). Kind of experiment: qHTS Assay for Inhibitors and Substrates of Cytochrome P450 2C19 (AID 899). Also: potency is read from the fitted curve at half-maximal effect; nearly all actives have a fitted effect of over 60% in size. To be noted: recombinant CYP2C19, luciferin-H EGE luminescence; series mostly up to 57.1 µM. An outline of the steps: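 In 50mM KPO4, the reaction held 5nM enzyme and KM-level (10uM) Luciferin-H EGE; it ran 60 min at 37C after NADPH regeneration and a 10 min compound preincubation. Luminescence values were scaled to 57uM ketoconazole as complete inhibition.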

The target in experiment [23] is Dual specificity protein kinase CLK4 (Homo sapiens) (UniProt Q9HAZ1). Kind of experiment: qHTS Assay for Inhibitors of CDC-like Kinase 4 (Kinase-Glo Assay) (AID 1770). Also: potency is read from the fitted curve at half-maximal effect; nearly all actives have a fitted effect of over 65% in size. To be noted: recombinant Clk4, Kinase-Glo ATP depletion luminescence; series mostly up to 66.7 µM. The method in brief:
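Luminescent ATP-depletion read-out (Kinase-Glo) after 4.5 h room-temperature reaction of Clk4 (25 nM final) with RS peptide (100 uM) and ATP (1 uM), pH 7.5 Tris buffer with MgCl2 and DTT.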

For experiment [24] the target is unchanged. Description: qHTS Assay for Inhibitors of CDC-like Kinase 4 (ADP-Glo Assay) (AID 1771). Also: potency is read from the fitted curve at half-maximal effect; nearly all actives have a fitted effect of over 70% in size. To be noted: recombinant CLK4, ADP-Glo luminescence; series mostly up to 80 µM. An outline of the steps:
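Luminescence from ADP-Glo reports ADP produced by 25 nM Clk4 acting on 100 uM RS repeat peptide with 1 uM ATP over 1 hr at room temperature; residual ATP is depleted before ADP is converted to ATP for detection.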

The target is the same in experiment [25]. Description: qHTS Assay for Inhibitors of CDC-like Kinase 4 (ADP-FP Assay) (AID 1795). Also: potency is read from the fitted curve at half-maximal effect; nearly all actives have a fitted effect of over 60% in size. Particulars: Transcreener ADP fluorescence polarization; series mostly up to 50 µM. An outline of the steps:
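Kinase activity was measured as ADP production using Transcreener orange tracer (4 nM) and ADP antibody (1 ug/mL) fluorescence polarization, with ADP calculated from a calibration curve. The 1 h reaction contained 6.25 nM Clk4, 1 uM ATP and 100 uM RS peptide at pH 7.5 with Mg2+.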

Structures are written as SMILES. A number with no mark means an inactive call. Results filed as inconclusive are left out. Active and inactive are the calls of the source. Unless noted, calls follow the shape of the dose curve; as a rule, active = well fitted curve in the direction sought with a large enough effect; inconclusive = small, poorly fitted or top-dose-only effect, or another doubt; inactive = no such curve, though single readings can be large; an effect the other way counts as inactive or inconclusive. A value given as a limit tells only on which side of the number the result lay.

Sequence of Glucocorticoid receptor (Homo sapiens) (P04150 whole entry, looked up, the tested form may be a part): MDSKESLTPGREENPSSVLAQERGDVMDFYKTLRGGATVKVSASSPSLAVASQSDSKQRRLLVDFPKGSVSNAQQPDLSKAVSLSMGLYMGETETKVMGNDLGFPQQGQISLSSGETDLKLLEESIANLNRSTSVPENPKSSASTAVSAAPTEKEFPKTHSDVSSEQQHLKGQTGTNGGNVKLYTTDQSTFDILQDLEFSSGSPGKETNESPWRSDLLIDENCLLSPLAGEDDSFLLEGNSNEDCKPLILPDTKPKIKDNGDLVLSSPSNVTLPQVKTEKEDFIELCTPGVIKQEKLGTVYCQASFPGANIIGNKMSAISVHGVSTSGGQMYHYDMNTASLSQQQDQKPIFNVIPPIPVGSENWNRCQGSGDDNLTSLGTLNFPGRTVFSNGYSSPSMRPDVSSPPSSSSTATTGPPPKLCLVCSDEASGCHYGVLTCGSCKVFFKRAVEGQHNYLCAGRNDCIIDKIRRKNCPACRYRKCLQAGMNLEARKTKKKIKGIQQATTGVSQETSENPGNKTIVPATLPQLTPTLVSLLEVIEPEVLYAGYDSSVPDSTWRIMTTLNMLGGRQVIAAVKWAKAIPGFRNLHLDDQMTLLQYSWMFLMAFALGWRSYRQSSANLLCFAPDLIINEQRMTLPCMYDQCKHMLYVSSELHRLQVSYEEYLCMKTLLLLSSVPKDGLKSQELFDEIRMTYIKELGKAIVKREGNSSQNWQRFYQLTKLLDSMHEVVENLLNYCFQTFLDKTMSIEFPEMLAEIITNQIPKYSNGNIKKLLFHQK
Sequence of Dual specificity protein kinase CLK4 (Homo sapiens) (Q9HAZ1 whole entry, looked up): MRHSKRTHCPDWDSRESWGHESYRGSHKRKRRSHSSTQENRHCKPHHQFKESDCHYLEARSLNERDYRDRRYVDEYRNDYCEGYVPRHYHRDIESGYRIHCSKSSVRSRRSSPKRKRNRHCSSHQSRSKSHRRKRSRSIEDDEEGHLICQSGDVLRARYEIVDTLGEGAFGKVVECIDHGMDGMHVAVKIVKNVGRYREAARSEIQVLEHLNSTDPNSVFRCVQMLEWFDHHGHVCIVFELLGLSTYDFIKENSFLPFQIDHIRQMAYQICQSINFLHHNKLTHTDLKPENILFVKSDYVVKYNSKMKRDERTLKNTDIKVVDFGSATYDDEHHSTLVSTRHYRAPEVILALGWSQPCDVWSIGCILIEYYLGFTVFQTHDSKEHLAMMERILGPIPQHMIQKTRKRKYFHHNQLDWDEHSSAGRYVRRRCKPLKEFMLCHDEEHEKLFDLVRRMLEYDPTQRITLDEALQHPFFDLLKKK
Sequence of Rap guanine nucleotide exchange factor 3 (Homo sapiens) (O95398 whole entry, looked up): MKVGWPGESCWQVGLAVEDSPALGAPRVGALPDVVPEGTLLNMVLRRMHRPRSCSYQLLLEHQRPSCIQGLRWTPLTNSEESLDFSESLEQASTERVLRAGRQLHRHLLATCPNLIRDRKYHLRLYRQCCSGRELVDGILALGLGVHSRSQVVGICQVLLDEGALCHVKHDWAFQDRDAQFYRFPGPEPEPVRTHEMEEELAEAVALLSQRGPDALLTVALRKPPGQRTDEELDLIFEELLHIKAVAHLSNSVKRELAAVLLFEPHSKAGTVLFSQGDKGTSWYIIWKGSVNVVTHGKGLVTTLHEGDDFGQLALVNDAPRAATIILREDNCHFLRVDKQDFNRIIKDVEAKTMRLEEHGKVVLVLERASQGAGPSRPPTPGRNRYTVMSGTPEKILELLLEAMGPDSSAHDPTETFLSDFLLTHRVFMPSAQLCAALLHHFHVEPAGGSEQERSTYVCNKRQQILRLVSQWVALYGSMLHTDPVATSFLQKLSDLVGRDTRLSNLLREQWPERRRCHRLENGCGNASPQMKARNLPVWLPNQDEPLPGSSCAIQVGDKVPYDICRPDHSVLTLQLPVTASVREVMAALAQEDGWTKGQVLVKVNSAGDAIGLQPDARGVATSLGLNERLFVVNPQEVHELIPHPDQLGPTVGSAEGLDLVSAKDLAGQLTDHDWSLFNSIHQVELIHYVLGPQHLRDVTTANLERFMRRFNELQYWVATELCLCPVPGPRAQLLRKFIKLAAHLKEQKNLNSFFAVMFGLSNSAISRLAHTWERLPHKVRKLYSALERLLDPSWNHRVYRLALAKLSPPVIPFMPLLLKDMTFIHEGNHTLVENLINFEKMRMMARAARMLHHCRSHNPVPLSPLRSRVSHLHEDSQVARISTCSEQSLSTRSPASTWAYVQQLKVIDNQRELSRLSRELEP
Sequence of Ubiquitin carboxyl-terminal hydrolase 1 (Homo sapiens) (O94782 whole entry, looked up): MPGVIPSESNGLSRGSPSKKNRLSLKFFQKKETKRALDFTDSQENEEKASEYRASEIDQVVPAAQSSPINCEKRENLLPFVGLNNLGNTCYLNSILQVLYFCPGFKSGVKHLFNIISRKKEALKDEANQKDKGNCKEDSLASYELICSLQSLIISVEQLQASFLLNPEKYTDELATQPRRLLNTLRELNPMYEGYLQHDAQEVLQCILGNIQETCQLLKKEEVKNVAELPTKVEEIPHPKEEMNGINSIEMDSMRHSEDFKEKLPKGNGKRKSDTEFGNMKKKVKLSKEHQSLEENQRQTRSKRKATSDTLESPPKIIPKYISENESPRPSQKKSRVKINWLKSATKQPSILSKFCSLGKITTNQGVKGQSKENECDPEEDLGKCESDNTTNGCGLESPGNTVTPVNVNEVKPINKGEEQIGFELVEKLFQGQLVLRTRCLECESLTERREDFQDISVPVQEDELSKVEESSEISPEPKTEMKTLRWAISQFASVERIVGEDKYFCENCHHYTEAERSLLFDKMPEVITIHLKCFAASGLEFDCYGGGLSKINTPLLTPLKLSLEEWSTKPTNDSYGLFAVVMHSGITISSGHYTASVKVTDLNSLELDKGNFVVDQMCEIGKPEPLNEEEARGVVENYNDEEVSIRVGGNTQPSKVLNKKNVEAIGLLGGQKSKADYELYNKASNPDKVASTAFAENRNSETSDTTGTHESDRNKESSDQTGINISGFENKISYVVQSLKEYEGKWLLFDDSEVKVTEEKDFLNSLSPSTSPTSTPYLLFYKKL
Sequence of Lysosomal acid glucosylceramidase (Homo sapiens) (P04062 whole entry, looked up): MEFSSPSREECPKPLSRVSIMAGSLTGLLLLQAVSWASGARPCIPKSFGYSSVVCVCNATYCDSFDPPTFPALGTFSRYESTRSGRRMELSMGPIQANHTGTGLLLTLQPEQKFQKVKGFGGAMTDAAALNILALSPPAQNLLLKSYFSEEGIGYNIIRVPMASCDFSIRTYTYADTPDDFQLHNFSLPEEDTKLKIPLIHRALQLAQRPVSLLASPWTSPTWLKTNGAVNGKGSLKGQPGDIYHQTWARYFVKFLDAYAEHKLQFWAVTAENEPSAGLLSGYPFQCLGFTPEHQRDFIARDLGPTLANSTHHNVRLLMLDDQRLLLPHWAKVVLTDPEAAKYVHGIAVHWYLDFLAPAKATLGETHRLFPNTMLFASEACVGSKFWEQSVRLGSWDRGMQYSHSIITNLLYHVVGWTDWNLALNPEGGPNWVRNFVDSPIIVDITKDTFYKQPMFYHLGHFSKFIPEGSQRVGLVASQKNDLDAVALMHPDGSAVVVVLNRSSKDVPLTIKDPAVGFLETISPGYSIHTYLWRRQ
Sequence of Cytochrome P450 3A4 (Homo sapiens) (P08684 whole entry, looked up): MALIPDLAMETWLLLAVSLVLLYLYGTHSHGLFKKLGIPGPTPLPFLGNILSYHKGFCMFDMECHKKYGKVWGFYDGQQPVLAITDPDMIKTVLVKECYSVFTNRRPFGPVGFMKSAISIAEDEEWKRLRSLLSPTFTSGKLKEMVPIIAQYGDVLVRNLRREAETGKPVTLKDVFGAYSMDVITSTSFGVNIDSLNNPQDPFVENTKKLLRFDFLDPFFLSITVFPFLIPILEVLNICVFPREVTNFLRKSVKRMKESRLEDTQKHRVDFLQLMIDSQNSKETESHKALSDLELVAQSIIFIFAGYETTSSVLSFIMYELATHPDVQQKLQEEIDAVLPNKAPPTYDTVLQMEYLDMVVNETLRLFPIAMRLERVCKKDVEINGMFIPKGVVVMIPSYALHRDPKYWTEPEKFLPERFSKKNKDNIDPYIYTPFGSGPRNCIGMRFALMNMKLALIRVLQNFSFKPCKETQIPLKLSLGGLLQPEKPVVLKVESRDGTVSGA
Sequence of Cytochrome P450 1A2 (Homo sapiens) (P05177 whole entry, looked up): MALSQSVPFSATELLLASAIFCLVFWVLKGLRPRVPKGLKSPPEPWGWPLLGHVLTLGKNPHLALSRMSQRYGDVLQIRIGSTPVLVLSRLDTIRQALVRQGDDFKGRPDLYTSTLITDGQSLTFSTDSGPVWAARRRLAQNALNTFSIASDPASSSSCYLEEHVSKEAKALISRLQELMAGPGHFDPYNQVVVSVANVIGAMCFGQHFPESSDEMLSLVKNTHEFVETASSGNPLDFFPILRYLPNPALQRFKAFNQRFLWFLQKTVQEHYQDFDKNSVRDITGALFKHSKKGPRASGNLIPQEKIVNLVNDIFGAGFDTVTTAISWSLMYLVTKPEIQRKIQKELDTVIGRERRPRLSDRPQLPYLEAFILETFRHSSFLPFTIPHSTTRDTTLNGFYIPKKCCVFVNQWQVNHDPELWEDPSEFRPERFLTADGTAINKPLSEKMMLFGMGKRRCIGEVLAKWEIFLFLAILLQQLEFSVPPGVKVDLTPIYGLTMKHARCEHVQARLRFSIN
Sequence of Cytochrome P450 2C9 (Homo sapiens) (P11712 whole entry, looked up): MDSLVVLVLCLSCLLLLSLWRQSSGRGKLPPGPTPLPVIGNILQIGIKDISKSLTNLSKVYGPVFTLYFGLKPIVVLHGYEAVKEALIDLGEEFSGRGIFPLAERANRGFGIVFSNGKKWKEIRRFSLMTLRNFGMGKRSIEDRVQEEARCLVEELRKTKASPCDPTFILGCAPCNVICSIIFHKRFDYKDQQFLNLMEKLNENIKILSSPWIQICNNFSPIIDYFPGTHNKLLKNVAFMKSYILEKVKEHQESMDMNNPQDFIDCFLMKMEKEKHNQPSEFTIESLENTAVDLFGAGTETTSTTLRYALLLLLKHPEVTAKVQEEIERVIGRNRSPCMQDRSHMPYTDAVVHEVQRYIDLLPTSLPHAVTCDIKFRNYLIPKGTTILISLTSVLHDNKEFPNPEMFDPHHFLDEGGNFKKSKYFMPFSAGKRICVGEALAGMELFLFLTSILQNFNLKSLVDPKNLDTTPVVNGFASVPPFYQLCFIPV

For `c1ccc2c(N3CCNCC3)nc(-c3ccc4c(c3)OCO4)nc2c1`, the Potency is above 11.4 µM in experiment [1]; 12.6 µM (active) in [3]; above 46 µM in experiment [6]; 7.94 µM (active) in experiment [9]; 20 µM (active) in experiment [14]. The activity change, negative = inhibition in [2] was 14.9%; in experiment [4] it was 11.9%. The activity, negative = inhibition in [5] is 7.14%. In addition, the compound was classed as inactive in experiment [7], in [11] and in experiment [12]. Further, the Potency result in [8], in [10] and in [13] was “inactive” throughout.
For `Cc1ccc(P(=O)(CSC(=N)N)c2ccc(C)cc2)cc1`, the Potency entry in [14] and in [15] was “inactive” each time. The compound was called inactive in experiment [16] and in [18]. Further, the activation in [17] is -5.01% [at 17.1 µM]; in experiment [19] it was -0.0561% [at 30.8 µM].
In the case of `CN(C)c1ncc2ncc(=O)n(CCc3ccccc3)c2n1`, the Potency in experiment [1] was above 11.4 µM; in [3], 0.794 µM (active); in experiment [20] it was above 9.22 µM; in experiment [6] it was above 46 µM; in experiment [21], 6.31 µM (active); in experiment [22] it was 2 µM (active). In addition, the Potency is 6.31 µM (active) in experiment [23], 6.31 µM (active) in experiment [24], 5.01 µM (active) in experiment [25] and 39.8 µM (active) in experiment [14]. Besides, the activity change, negative = inhibition in experiment [2] was -21.4%; in experiment [4] it was -10.8%. The activity, negative = inhibition in experiment [5] was -10.8%. In experiment [7], the result was inactive. In experiment [13], the Potency entry is “inactive”.
